Reference: PubChem BioAssay (NCATS)
“And” between values parts separate entries of the source, which are not always exact repeats. Identical values can stand only once. Results filed as inconclusive are left out. A number with no mark means an inactive call. The source made the active and inactive calls. Calls follow the shape of the dose curve; as a rule, active = well fitted curve in the direction sought with a large enough effect; inconclusive = small, poorly fitted or top-dose-only effect, or another doubt; inactive = no such curve, though single readings can be large; an effect the other way counts as inactive or inconclusive.

Assay: Primary qHTS for small molecule stabilizers of the endoplasmic reticulum resident proteome: Secreted ER Calcium Modulated Protein (SERCaMP) assay (AID 1508630)
Conditions: SH-SY5Y GLuc-SERCaMP (Gaussia luciferase released on ER calcium loss) secretion, thapsigargin, luminescence; series mostly up to 38.4 µM; activity change, negative = inhibition: at the top concentration
Summary of the method: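 GLuc-SERCaMP-expressing SH-SY5Y cells, pretreated 16 h with compound, are challenged with thapsigargin to empty ER calcium stores; after 4 h, coelenterazine is added directly to the medium and luminescence is imaged.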
% is scaled to controls: 0 for no effect and ±100 for the full control effect.

Row | SMILES | activity change, negative = inhibition | Potency
1 | CCN(CCO)CCCOc1ccc2c(Nc3cc(CC(=O)Nc4cccc(F)c4)[nH]n3)ncnc2c1 | 49.2% | 
2 | CN(C)CC[C@H](CSc1ccccc1)Nc1ccc(S(=O)(=O)NC(=O)c2ccc(N3CCN(Cc4ccccc4-c4ccc(Cl)cc4)CC3)cc2)cc1[N+](=O)[O-] | 383% | 
3 | OC1CCC(Nc2ncc3nc(Nc4c(F)cc(F)cc4F)n([C@@H]4CCOC4)c3n2)CC1 (some centres not stated) | 25.7% | 
4 | CCOC(=O)c1c(CSc2ccccc2)n(C)c2cc(Br)c(O)c(CN(C)C)c12 | -28.6% | 
5 | O=C(O)CCC=CCC[C@@H]1[C@H](N2CCCCC2)[C@@H](O)C[C@@H]1OCc1ccc(-c2ccccc2)cc1 | 208% | 
6 | Nc1ncnc2c1ncn2[C@@H]1O[C@H](CO)[C@@H](O)[C@@H]1O |  | inactive
7 | CN1CCN2c3ncccc3Cc3ccccc3C2C1 (configuration not stated) | 34.7% | 
8 | C[C@]12CC[C@@H]3c4ccc(O)cc4CC[C@H]3[C@H]1[C@@H](O)[C@@H](O)[C@H]2O | 150% | 
9 | CCC[C@H](Nc1nc(-c2ccc(NC(=O)NCC)c(OC)c2)ncc1C)c1cccnc1 | 75.9% | 
10 | O=C(O)c1nc(=O)[nH]c(=O)[nH]1 | 9.88% [at 21.6 µM] | 
11 | CC1=C[C@@H]2[C@@H]([C@@H](O)C[C@@]3(C)[C@H]2C[C@@H](C)[C@]3(O)C(=O)CO)[C@@]2(C)Cc3cnn(-c4ccccc4)c3C=C12 | 53.1% | 
12 | N[C@@H](CC(=O)N1CCn2c(nnc2C(F)(F)F)C1)Cc1cc(F)c(F)cc1F | 83.3% | 
13 | CC(C)[C@H](O)C(=O)N[C@@H](C)C(=O)N[C@@H]1C(=O)N(C)CCc2ccccc21 | 0% | 
14 | NCC1CCC(C(=O)O)CC1 (configuration not stated) | 39.8% | 
15 | CC(C)(F)C[C@H](N[C@@H](c1ccc(-c2ccc(S(C)(=O)=O)cc2)cc1)C(F)(F)F)C(=O)NC1(C#N)CC1 | -4.4% | 
16 | Cc1ccc(S(=O)(=O)OCC(=O)Nc2ccc(C(=O)O)c(O)c2)cc1 | -10.8% | 
17 | OC(c1cc(C(F)(F)F)nc2c(C(F)(F)F)cccc12)C1CCCCN1 (configuration not stated) | 179% | 
18 | O=C(NC[C@H](O)CO)c1ccncc1Nc1ccc(I)cc1F | -98.9% | 
19 | NC(=O)c1ccc(N(C(N)=O)c2c(F)cccc2F)nc1-c1ccc(F)cc1F | 0% | 

Row | SMILES | activity change, negative = inhibition | Potency
20 | CS(=O)(=O)c1ccc(C2=C(c3ccccc3)C(=O)OC2)cc1 | 12.8% | 
21 | Cc1ccc(C(=O)N(CCCN)[C@@H](c2nc3cc(Cl)ccc3c(=O)n2Cc2ccccc2)C(C)C)cc1 | 159% | 
22 | Cc1ccc2c(c1)C(=O)[C@]1(O)CCN(c3ccccc3)C1=N2 | 77.2% | 
23 | Cc1ccc2c(=O)c3cccc(CC(=O)O)c3oc2c1C | 7.82% | 
24 | COc1nccc(-c2c(-c3ccc(F)cc3)ncn2C2CCNCC2)n1 | 8.63% | 
25 | CN(C)CCN(C)C(=O)c1ccc(NC(=O)Nc2ccc(-c3nc(N4CCOCC4)c4ccn(CC(F)(F)F)c4n3)cc2)cc1 | 122% | 
26 | C=CC(=O)Nc1cccc(Sc2nc(Nc3ccc(N4CCN(C)CC4)cc3)ncc2Cl)c1 | 276% | 
27 | O=C(O)Cc1cccc(OCCCN(Cc2cccc(C(F)(F)F)c2Cl)CC(c2ccccc2)c2ccccc2)c1 |  | inactive
28 | CC(=O)NCCC(=O)N[C@@H](CCC(N)=O)C(=O)N[C@@H](CO)C(=O)N[C@@H](CCC(N)=O)C(=O)N[C@@H](CCC(N)=O)C(=O)N[C@H](C(=O)N[C@@H](Cc1ccccc1)C(=O)N[C@]1(C)CCCCCCC=CCCC[C@@](C)(C(=O)N[C@@H](CCC(N)=O)C(=O)N[C@@H](CC(N)=O)C(N)=O)NC(=O)[C@H](CC(C)C)NC(=O)[C@H](CC(C)C)NC(=O)[C@@H](CCCNC(=N)N)NC(=O)[C@H](Cc2c[nH]c3ccccc23)NC(=O)[C@H](CC(C)C)NC(=O)[C@H](CC(N)=O)NC1=O)[C@H](C)O | 88.5% | 
29 | CCOc1ccccc1N=Nc1c(C)[nH]n(-c2nc(-c3ccccc3)cs2)c1=O | 0% | 
30 | Cc1c(C(=O)Nc2ccc(N3C[C@@H](C)O[C@@H](C)C3)nc2)cccc1-c1ccc(OC(F)(F)F)cc1 | 0% | 
31 | CC[C@H](C)n1cc(C)c2c(C(=O)NCc3c(C)cc(C)[nH]c3=O)cc(-c3ccc(N4CCNCC4)nc3)cc21 | 120% | 
32 | COc1cc2c(cc1Cc1cccc(Cl)c1F)c(=O)c(C(=O)O)cn2[C@H](CO)C(C)C | 61.5% | 
33 | CO[C@@H]1C(N(C)C(=O)c2ccccc2)C[C@H]2O[C@]1(C)n1c3ccccc3c3c4c(c5c6ccccc6n2c5c31)C(=O)NC4=O (some centres not stated) | 61.8% | 
34 | CCC(C)SSc1ncc[nH]1 (configuration not stated) | 2.2% | 
35 | NCc1c[nH]c(=S)n1[C@H]1CCc2c(F)cc(F)cc2C1 | -27.6% | 
36 | O=C1CCCC(=O)C1C(=O)c1ccc(C(F)(F)F)cc1[N+](=O)[O-] | 33.8% | 
37 | COc1ccc2nc3cc(Cl)ccc3c(Nc3cc(CN4CCCC4)c(O)c(CN4CCCC4)c3)c2n1 | 2.31% | 
38 | O=c1cc(-c2ccc(O)c(O)c2)oc2cc(O)cc(O)c12 | 332% | 

Assay: Primary qHTS for inhibitors of nuclear receptor binding SET domain protein 2 (NSD2) in an isogenic RCH-ACV NSD2 p.E1099K mutant (9B) (AID 1645876); also: nearly all actives have a fitted effect of over 70% in size; also: potency is read from the fitted curve at half-maximal effect
Conditions: RCH-ACV (leukaemia line) NSD2 E1099K (9B) viability, CellTiter-Glo, 72 h; series mostly up to 44.9 µM; activity change, negative = viability loss: at the top concentration

Row | SMILES | Potency | activity change, negative = viability loss | outcome
39 | CCN(CCO)CCCOc1ccc2c(Nc3cc(CC(=O)Nc4cccc(F)c4)[nH]n3)ncnc2c1 | 5.9 µM (active) |  | 
40 | CN(C)CC[C@H](CSc1ccccc1)Nc1ccc(S(=O)(=O)NC(=O)c2ccc(N3CCN(Cc4ccccc4-c4ccc(Cl)cc4)CC3)cc2)cc1[N+](=O)[O-] | 4.17 µM (active) |  | 
41 | OC1CCC(Nc2ncc3nc(Nc4c(F)cc(F)cc4F)n([C@@H]4CCOC4)c3n2)CC1 (some centres not stated) |  | -23.2% | 
42 | CCOC(=O)c1c(CSc2ccccc2)n(C)c2cc(Br)c(O)c(CN(C)C)c12 | 18.6 µM (active) |  | 
43 | O=C(O)CCC=CCC[C@@H]1[C@H](N2CCCCC2)[C@@H](O)C[C@@H]1OCc1ccc(-c2ccccc2)cc1 |  | -1.57% | 
44 | Nc1ncnc2c1ncn2[C@@H]1O[C@H](CO)[C@@H](O)[C@@H]1O | 16.6 µM (active) |  | 
45 | CN1CCN2c3ncccc3Cc3ccccc3C2C1 (configuration not stated) |  | 3.71% | 
46 | CCC[C@H](Nc1nc(-c2ccc(NC(=O)NCC)c(OC)c2)ncc1C)c1cccnc1 | 0.0263 µM (active) |  | 
47 | O=C(O)c1nc(=O)[nH]c(=O)[nH]1 |  | 0.798% [at 17.3 µM] | 
48 | CC1=C[C@@H]2[C@@H]([C@@H](O)C[C@@]3(C)[C@H]2C[C@@H](C)[C@]3(O)C(=O)CO)[C@@]2(C)Cc3cnn(-c4ccccc4)c3C=C12 | 3.32 µM (active) |  | 
49 | N[C@@H](CC(=O)N1CCn2c(nnc2C(F)(F)F)C1)Cc1cc(F)c(F)cc1F |  | -15% | 
50 | CC(C)[C@H](O)C(=O)N[C@@H](C)C(=O)N[C@@H]1C(=O)N(C)CCc2ccccc21 |  |  | inactive
51 | NCC1CCC(C(=O)O)CC1 (configuration not stated) |  |  | inactive [at 17.3 µM]
52 | CC(C)(F)C[C@H](N[C@@H](c1ccc(-c2ccc(S(C)(=O)=O)cc2)cc1)C(F)(F)F)C(=O)NC1(C#N)CC1 |  | 4.45% | 
53 | Cc1ccc(S(=O)(=O)OCC(=O)Nc2ccc(C(=O)O)c(O)c2)cc1 |  | 2.68% | 
54 | OC(c1cc(C(F)(F)F)nc2c(C(F)(F)F)cccc12)C1CCCCN1 (configuration not stated) | 11.8 µM (active) |  | 
55 | NC(=O)c1ccc(N(C(N)=O)c2c(F)cccc2F)nc1-c1ccc(F)cc1F | inactive |  | 

Row | SMILES | Potency | activity change, negative = viability loss | outcome
56 | CS(=O)(=O)c1ccc(C2=C(c3ccccc3)C(=O)OC2)cc1 |  | 0.542% | 
57 | Cc1ccc(C(=O)N(CCCN)[C@@H](c2nc3cc(Cl)ccc3c(=O)n2Cc2ccccc2)C(C)C)cc1 | 0.0132 µM (active) |  | 
58 | Cc1ccc2c(=O)c3cccc(CC(=O)O)c3oc2c1C |  |  | inactive
59 | CN(C)CCN(C)C(=O)c1ccc(NC(=O)Nc2ccc(-c3nc(N4CCOCC4)c4ccn(CC(F)(F)F)c4n3)cc2)cc1 | 0.0209 µM (active) |  | 
60 | C=CC(=O)Nc1cccc(Sc2nc(Nc3ccc(N4CCN(C)CC4)cc3)ncc2Cl)c1 | 2.9 µM (active) and 2.95 µM (active) |  | 
61 | O=C(O)Cc1cccc(OCCCN(Cc2cccc(C(F)(F)F)c2Cl)CC(c2ccccc2)c2ccccc2)c1 |  | -21.4% | 
62 | CC(=O)NCCC(=O)N[C@@H](CCC(N)=O)C(=O)N[C@@H](CO)C(=O)N[C@@H](CCC(N)=O)C(=O)N[C@@H](CCC(N)=O)C(=O)N[C@H](C(=O)N[C@@H](Cc1ccccc1)C(=O)N[C@]1(C)CCCCCCC=CCCC[C@@](C)(C(=O)N[C@@H](CCC(N)=O)C(=O)N[C@@H](CC(N)=O)C(N)=O)NC(=O)[C@H](CC(C)C)NC(=O)[C@H](CC(C)C)NC(=O)[C@@H](CCCNC(=N)N)NC(=O)[C@H](Cc2c[nH]c3ccccc23)NC(=O)[C@H](CC(C)C)NC(=O)[C@H](CC(N)=O)NC1=O)[C@H](C)O |  | -16.1% | 
63 | CCOc1ccccc1N=Nc1c(C)[nH]n(-c2nc(-c3ccccc3)cs2)c1=O |  | 8.03% | 
64 | Cc1c(C(=O)Nc2ccc(N3C[C@@H](C)O[C@@H](C)C3)nc2)cccc1-c1ccc(OC(F)(F)F)cc1 |  | -2.53% | 
65 | CC[C@H](C)n1cc(C)c2c(C(=O)NCc3c(C)cc(C)[nH]c3=O)cc(-c3ccc(N4CCNCC4)nc3)cc21 | 18.6 µM (active) |  | 
66 | COc1cc2c(cc1Cc1cccc(Cl)c1F)c(=O)c(C(=O)O)cn2[C@H](CO)C(C)C | 7.42 µM (active) |  | 
67 | CO[C@@H]1C(N(C)C(=O)c2ccccc2)C[C@H]2O[C@]1(C)n1c3ccccc3c3c4c(c5c6ccccc6n2c5c31)C(=O)NC4=O (some centres not stated) | 1.66 µM (active) |  | 
68 | CCC(C)SSc1ncc[nH]1 (configuration not stated) | 9.34 µM (active) |  | 
69 | NCc1c[nH]c(=S)n1[C@H]1CCc2c(F)cc(F)cc2C1 |  | -10.5% | 
70 | O=C1CCCC(=O)C1C(=O)c1ccc(C(F)(F)F)cc1[N+](=O)[O-] |  |  | inactive
71 | COc1ccc2nc3cc(Cl)ccc3c(Nc3cc(CN4CCCC4)c(O)c(CN4CCCC4)c3)c2n1 | 2.95 µM (active) |  | 
72 | O=c1cc(-c2ccc(O)c(O)c2)oc2cc(O)cc(O)c12 | 10.5 µM (active) |  | 
